In PubChem BioAssay (Tox21):
“And” between values parts separate entries of the source, which are not always exact repeats. Equal values may be shown once. The source holds several records for some structures; these can differ, active in one and inactive in another. The source made the active and inactive calls. Entries that show only a call come without a potency. Unless noted, the call rests on the fitted dose curve; in most records, active means well fitted curve in the direction sought with a large enough effect in the repeat runs; inconclusive means weak or mixed curves; inactive means no such curve, though single readings can be large; an effect the other way counts as inactive or inconclusive.

Assays:
[1] = qHTS assay to identify small molecule antagonists of the thyroid receptor (TR) signaling pathway - cell viability counter screen (AID 743064); further: nearly all actives have a fitted effect of over 50% in size; further: potency means the concentration at half of the fitted maximal effect
How it was run: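 Compounds were tested on GH3.TRE-Luc cells in the presence of T3 at 1 nM final. Following 23.5 h at 37 °C, cell viability was quantified by CellTiter-Fluor.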

[2] = qHTS assay to identify small molecule antagonists of the estrogen receptor alpha (ER-alpha) signaling pathway using the BG1 cell line (AID 743080; calls by dose curve;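 further: BG1 cells stimulated with 17beta-estradiol alongside compound; nearly all actives have a fitted effect of over 25% in size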; further: potency means the concentration at half of the fitted maximal effect); conditions: BG1Luc4E2 ERE-luciferase antagonist mode, luminescence; activity change, negative = inhibition: at 70.3 µM (top of the series)
How it was run: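 Luminescence from a 4×ERE-luciferase reporter in BG1-Luc-4E2 cells served as read-out. Cells, pre-cultured 5 days in stripped-serum phenol-red-free medium, were exposed to compound with 17beta-estradiol co-stimulation for 21.5 h at 37 C.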

[3] = qHTS assay to identify small molecule antagonists of the estrogen receptor alpha (ER-alpha) signaling pathway using the BG1 cell line - cell viability counter screen (AID 743081);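 further: compound given together with 17beta-estradiol as the ER stimulus; nearly all actives have a fitted effect of over 45% in size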; further: potency means the concentration at half of the fitted maximal effect
Aromatase (Homo sapiens) = Aromatase (Homo sapiens) (UniProt P11511); assay: qHTS assay to identify aromatase inhibitors (AID 743083); further: nearly all actives have a fitted effect of over 55% in size; further: potency means the concentration at half of the fitted maximal effect
Sequence of Aromatase (Homo sapiens) (P11511 whole entry, looked up): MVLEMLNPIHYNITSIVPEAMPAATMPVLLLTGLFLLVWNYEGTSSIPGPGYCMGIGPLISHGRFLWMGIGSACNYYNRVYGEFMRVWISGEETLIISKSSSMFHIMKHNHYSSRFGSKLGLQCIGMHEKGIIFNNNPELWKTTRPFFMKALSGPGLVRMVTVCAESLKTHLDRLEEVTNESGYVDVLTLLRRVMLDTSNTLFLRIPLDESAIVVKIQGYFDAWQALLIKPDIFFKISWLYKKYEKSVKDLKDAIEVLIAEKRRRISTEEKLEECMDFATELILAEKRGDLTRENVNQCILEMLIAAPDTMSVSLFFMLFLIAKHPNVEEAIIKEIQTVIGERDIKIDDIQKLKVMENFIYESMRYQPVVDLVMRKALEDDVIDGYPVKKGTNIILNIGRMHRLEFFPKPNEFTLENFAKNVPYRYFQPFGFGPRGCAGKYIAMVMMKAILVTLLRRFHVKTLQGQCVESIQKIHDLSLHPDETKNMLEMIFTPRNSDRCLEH

[4] = qHTS assay to identify small molecule antagonists of the estrogen receptor alpha (ER-alpha) signaling pathway - cell viability counter screen (AID 743074; calls by dose curve; further: nearly all actives have a fitted effect of over 45% in size)
[5] = qHTS assay to identify small molecule antagonists of the thyroid receptor (TR) signaling pathway (AID 743065); further: nearly all actives have a fitted effect of over 55% in size; further: potency means the concentration at half of the fitted maximal effect
How it was run: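 Antagonism measured as loss of luciferase signal in GH3 cells stably carrying a TRE-luciferase reporter, co-treated with compound and T3 (1 nM final) for 23.5 h at 37 C. Viability was read in the same well by CellTiter-Fluor.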

[6] = system: thyroid hormone receptor (rat, GH3 cells); assay: qHTS assay to identify small molecule agonists of the thyroid receptor (TR) signaling pathway (AID 743066; calls by dose curve)
[7] = target: Estrogen receptor (Homo sapiens) (UniProt P03372); assay: qHTS assay to identify small molecule antagonists of the estrogen receptor alpha (ER-alpha) signaling pathway (AID 743069; active means well fitted curve in the direction sought with a large enough effect in the signal ratio in the repeat runs, not every such curve was filed as active; inconclusive means weak or mixed curves, or effect the other way; inactive means no such curve, though single readings can be large or run the other way; the % refers to the signal ratio; further: potency means the concentration at half of the fitted maximal effect)
Sequence of Estrogen receptor (Homo sapiens) (P03372 whole entry, looked up): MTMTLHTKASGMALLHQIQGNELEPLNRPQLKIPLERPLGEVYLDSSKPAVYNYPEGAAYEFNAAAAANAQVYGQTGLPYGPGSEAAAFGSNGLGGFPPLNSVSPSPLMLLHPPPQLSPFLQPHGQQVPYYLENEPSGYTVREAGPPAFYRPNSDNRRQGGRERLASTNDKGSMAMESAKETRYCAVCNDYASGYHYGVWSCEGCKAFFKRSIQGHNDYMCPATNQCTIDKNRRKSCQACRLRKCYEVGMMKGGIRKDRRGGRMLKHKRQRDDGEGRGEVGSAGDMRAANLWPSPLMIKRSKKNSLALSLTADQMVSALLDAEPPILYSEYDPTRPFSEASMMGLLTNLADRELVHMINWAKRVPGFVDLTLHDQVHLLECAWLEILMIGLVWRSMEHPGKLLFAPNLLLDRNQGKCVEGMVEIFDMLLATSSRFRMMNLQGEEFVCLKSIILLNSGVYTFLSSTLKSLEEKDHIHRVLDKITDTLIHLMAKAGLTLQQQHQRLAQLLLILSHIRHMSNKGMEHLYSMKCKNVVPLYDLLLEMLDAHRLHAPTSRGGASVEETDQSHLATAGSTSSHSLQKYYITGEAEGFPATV
How it was run: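 Fluorescence intensity from a beta-lactamase FRET substrate served as the read-out. Cells: HEK293 with stably integrated ER-alpha-UAS-bla reporter. Agonist 17beta-estradiol was co-added with compounds; incubation 18 hr at 37C, substrate 2 hr at room temperature.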

[8] = target: Estrogen receptor (Homo sapiens) (UniProt P03372); assay: qHTS assay to identify small molecule agonists of the estrogen receptor alpha (ER-alpha) signaling pathway (AID 743075; calls by dose curve; further: potency means the concentration at half of the fitted maximal effect)
[9] = target: Estrogen receptor (Homo sapiens) (UniProt P03372); assay: qHTS assay to identify small molecule agonists of the estrogen receptor alpha (ER-alpha) signaling pathway using the BG1 cell line (AID 743079); conditions: BG1Luc4E2 cells, ERE-luciferase agonist, 22 h; activation: at 70.3 µM (top of the series); further: nearly all actives have a fitted effect of over 20% in size; further: potency means the concentration at half of the fitted maximal effect

For `Clc1ccc(C(Cn2ccnc2)OCc2ccsc2Cl)c(Cl)c1` (stereo not given), the Potency [1] was 13.3 µM (active), the Potency [2] was “inactive” and the Potency [3] was “inactive”. The Potency (Aromatase (Homo sapiens)) was 5.31 µM (active).

For `CN1[C@@H]2CC[C@@H]1CC(OC(=O)C(CO)c1ccccc1)C2` (stereo not given in full), the Potency [1] was “inactive”, the Potency [4] was “inactive” and the Potency [3] was “inactive”. The Potency (Aromatase (Homo sapiens)) was “inactive”.

With `CCCCCCCCCCCCCCCC` the Potency [5] was “inactive”, the Potency [6] was “inactive” and the Potency [7] was “inactive”. The Potency [4] was “inactive”, the Potency [8] was “inactive” and the Potency [2] was “inactive”. For the same molecule, the Potency [3] was “inactive” and the Potency (Aromatase (Homo sapiens)) was “inactive”.

With `CCCCCCCC/C=C\CCCCCCCC(=O)N(C)CC(=O)O` the Potency [1] was 30.6 µM (active), the Potency [5] was 61.1 µM (active) and the Potency [9] was “inactive”. For the same molecule, the Potency [2] was “inactive” and the Potency [3] was “inactive”.

In the case of `CN(C)c1ccc(N=NS(=O)(=O)O)cc1`, the Potency [5] is reported as “inactive” and the Potency [6] is reported as “inactive”.

For `CO[C@H]1C=CO[C@@]2(C)Oc3c(C)c(O)c4c(O)c(cc(O)c4c3C2=O)NC(=O)/C(C)=C\C=C/[C@H](C)[C@H](O)[C@@H](C)[C@@H](O)[C@@H](C)[C@H](OC(C)=O)[C@@H]1C`, the Potency [1] was 48.9 µM (active), the Potency [7] was “inactive” and the Potency [4] was “inactive”. For the same molecule, the Potency [8] was “inactive”, the Potency [9] was “inactive” and the Potency [2] was “inactive”. The Potency [3] was “inactive and 34.6 µM (active)” and the Potency (Aromatase (Homo sapiens)) was “inactive and 21.8 µM (active)”.

For `CCCCCCCCCCCCCCNCCO`, the Potency [1] was “inactive”, the Potency [6] was “inactive” and the Potency [7] was “inactive”. For the same molecule, the Potency [4] was “inactive”, the Potency [8] was “inactive” and the Potency [9] was 0.188 µM (active). The Potency [3] was “inactive” and the Potency (Aromatase (Homo sapiens)) was “inactive”.

With `O=C1Nc2ccc(Cl)cc2[C@@](C#CC2CC2)(C(F)(F)F)O1` the Potency [1] was 29.8 µM (active), the Potency [4] was “inactive” and the Potency [8] was “inactive”. The Potency [2] was 33.5 µM (active), the Potency [3] was “inactive” and the Potency (Aromatase (Homo sapiens)) was 23.7 µM (active).

With `Cc1oc(-c2ccccc2)nc1CCOc1ccc(C[C@H](Nc2ccccc2C(=O)c2ccccc2)C(=O)O)cc1` the Potency [1] was 27.3 µM (active), the Potency [5] was 54.5 µM (active) and the Potency [8] was “inactive”. For the same molecule, the Potency [2] was “inactive”.

With `Cc1c(C)n(Cc2ccccc2)c2ccc(C(=O)OCCN(C)C)cc12` the Potency [1] was 7.5 µM (active), the Potency [5] was 10.6 µM (active) and the Potency [3] was “inactive”. The Potency (Aromatase (Homo sapiens)) was “inactive”.

With `S=P(N1CC1)(N1CC1)N1CC1` the Potency [1] was “inactive”, the Potency [6] was “inactive” and the Potency [7] was “inactive”. The Potency [4] was “inactive”, the Potency [8] was “inactive” and the Potency [9] was “inactive”. The Potency [2] was “inactive”, the Potency [3] was “inactive” and the Potency (Aromatase (Homo sapiens)) was “inactive”.

For `Cc1c(-c2ccc(O)cc2)n(Cc2ccc(OCCN3CCCCCC3)cc2)c2ccc(O)cc12`, the Potency [1] was 9.44 µM (active), the Potency [4] was “inactive” and the Potency (Aromatase (Homo sapiens)) was 0.0211 µM (active).

In the case of `CC(C)(C)C1=CC(=O)C=C(C(C)(C)C)C1=O`, the Potency [1] is reported as “inactive”, the Potency [6] is reported as “inactive” and the Potency [7] is reported as “inactive”. For the same molecule, the Potency [8] was “inactive”, the Potency [9] was “inactive” and the Potency [2] was “inactive”. For the same molecule, the Potency [3] was “inactive” and the Potency (Aromatase (Homo sapiens)) was 34.4 µM (active).

For `Cc1ccc(N)cc1O`, the Potency [5] was “inactive”, the Potency [6] was “inactive” and the Potency [7] was “inactive”. The Potency [8] was “inactive”, the Potency [9] was “inactive” and the Potency [2] was “inactive”. For the same molecule, the Potency [3] was “inactive”.

For `N#CSCSc1nc2ccccc2s1`, the Potency [1] was 1.54 µM (active), the Potency [5] was 0.864 µM (active) and the Potency [8] was “inactive”. For the same molecule, the Potency [9] was “inactive”, the Potency [3] was “inactive” and the Potency (Aromatase (Homo sapiens)) was 15.4 µM (active).

For `Oc1c(Br)cc(Br)c2cccnc12`, the Potency [1] was 26.6 µM (active), the Potency [5] was 16.8 µM (active) and the Potency [8] was “inactive”. For the same molecule, the Potency (Aromatase (Homo sapiens)) was “inactive”.

In the case of `CN1[C@@H]2CC[C@H]1CC(OC(=O)C(CO)c1ccccc1)C2` (stereo not given in full), the Potency [1] is reported as “inactive”, the Potency [4] is reported as “inactive” and the Potency [3] is reported as “inactive”. The Potency (Aromatase (Homo sapiens)) was “inactive”.

In the case of `CN(C)CCCN1c2ccccc2Sc2ccc(C(F)(F)F)cc21`, the Potency [1] is reported as 9.44 µM (active), the Potency [5] is reported as 10.6 µM (active) and the Potency [8] is reported as “inactive”. For the same molecule, the Potency [2] was “inactive”, the Potency [3] was “inactive” and the Potency (Aromatase (Homo sapiens)) was “inactive”.

For `C=CC(C)(CCC=C(C)C)OC(=O)/C=C/c1ccccc1` (stereo not given), the Potency [1] was “inactive”, the Potency [7] was “inactive” and the Potency [4] was “inactive”. For the same molecule, the Potency [8] was “inactive”, the Potency [9] was 61.1 µM (active) and the Potency [2] was “inactive”. The Potency [3] was “inactive” and the Potency (Aromatase (Homo sapiens)) was “inactive”.

In the case of `CC(=O)Oc1ccc(C2(c3ccc(OC(C)=O)cc3)Oc3ccccc3NC2=O)cc1`, the Potency [5] is reported as 5.96 µM (active), the Potency [6] is reported as “inactive” and the Potency [7] is reported as 8.49 µM [inconclusive] (active). For the same molecule, the Potency [4] was “inactive”, the Potency [8] was 7.56 µM [inconclusive] (active) and the Potency [3] was “inactive”. For the same molecule, the Potency (Aromatase (Homo sapiens)) was “inactive”.

With `CC(C)OC(=O)c1cc(C(=O)OC(C)C)cc([N+](=O)[O-])c1` the Potency [5] was “inactive” and the Potency [6] was “inactive”.

In the case of `C=C(C)C(=O)OCCC[Si](Cl)(Cl)Cl`, the Potency [1] is reported as “inactive”, the Potency [4] is reported as “inactive” and the Potency [3] is reported as “inactive”. The Potency (Aromatase (Homo sapiens)) was “inactive”.

In the case of `CC(=O)Oc1ccc(C2(c3ccc(OC(C)=O)cc3)C(=O)Nc3ccccc32)cc1`, the Potency [1] is reported as “inactive”, the Potency [6] is reported as “inactive” and the Potency [7] is reported as “inactive”. For the same molecule, the Potency [4] was “inactive”, the Potency [8] was “inactive” and the Potency [3] was 841 nM (active) and 1.19 µM (active). The Potency (Aromatase (Homo sapiens)) was “inactive”.

With `Oc1ccc(-c2ccccc2)c(Cl)c1` the Potency [1] was “inactive”, the Potency [6] was “inactive” and the Potency [4] was “inactive”. The Potency [8] was 61.6 µM [inconclusive] (active), the Potency [9] was 54.5 µM (active) and the Potency [2] was “inactive”. The Potency [3] was “inactive” and the Potency (Aromatase (Homo sapiens)) was “inactive”.

In the case of `C[C@@H]1CC[C@H]2C(C)(C)[C@H]3C[C@@]12CC[C@@]3(C)O`, the Potency [5] is reported as 54.4 µM (active), the Potency [6] is reported as “inactive” and the Potency [7] is reported as “inactive”. The Potency [4] was “inactive”, the Potency [8] was “inactive” and the Potency [9] was “inactive”. The Potency [3] was “inactive” and the Potency (Aromatase (Homo sapiens)) was “inactive”.

In the case of `O=C1OC(=O)c2cccc3cccc1c23`, the Potency [1] is reported as “inactive”, the Potency [6] is reported as “inactive” and the Potency [7] is reported as “inactive”. The Potency [4] was “inactive”, the Potency [8] was “inactive” and the Potency [9] was “inactive”. For the same molecule, the Potency [2] was “inactive”, the Potency [3] was “inactive” and the Potency (Aromatase (Homo sapiens)) was “inactive”.

In the case of `CCN(CC)c1ccc(N)cc1`, the Potency [3] is reported as 70.5 µM (active) and the Potency (Aromatase (Homo sapiens)) is reported as 28.1 µM (active).

In the case of `S=C(SSSSSSC(=S)N1CCCCC1)N1CCCCC1`, the Potency [6] is reported as “inactive”, the Potency [7] is reported as “inactive” and the Potency [8] is reported as “inactive”. The Potency [9] was “inactive”, the Potency [3] was “inactive” and the Potency (Aromatase (Homo sapiens)) was 0.268 µM (active).

In the case of `Nc1ccc2cc3ccc(N)cc3nc2c1`, the Potency [5] is reported as 5.31 µM (active) and 3.06 µM (active), the Potency [6] is reported as “inactive” and the Potency [4] is reported as “inactive”. For the same molecule, the Potency (Aromatase (Homo sapiens)) was 16.8 µM (active) and 6.11 µM (active).
